Results published in PubChem BioAssay.
Activity calls are given as the source filed them.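 The calls were made as follows, unless noted: active = visual image review flags a hit and inhibition of aggregation exceeds 20%; inconclusive = visual hit but inhibition at or below 20%; inactive = no hit on visual image review.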

Experiments:
[1] = inhibitors of TNFa-induced NFkB p65 translocation, primary screen, imaging, HUVEC, MLSMR starter and 10KST1 sets (AID 438;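 active = inhibition above 20% together with a positive visual image hit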;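 also: compound added about 3h40 before a 20 min TNFalpha stimulation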;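 as to inhibition: signal is the nuclear over cytoplasmic p65 intensity ratio per well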); settings: HUVEC TNFa-induced p65 nuclear translocation; cell count: measured here: nuclei count (cytotoxicity indicator), at 2.08 µM unless noted; inhibition: at 2 µM, stronger effect = higher value unless noted
[2] = reduction of polyQ htt aggregates in cells – imaging, exon1htt(103Q)mCFP cells, high-content imaging, primary screen (AID 483); settings: exon1htt(103Q)mCFP cell line, aggregate imaging, at 2 µM; inhibition of aggregation: stronger effect = higher value; nuclei count: measured here: cell count, toxicity;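 also: compound exposure lasted 3 days before fixation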;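 as to nuclei count: percent of the per-plate median nuclei count of sample wells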
[3] = endothelial E-selectin expression blockers – imaging, HUVEC, immunofluorescence, MLSMR starter and 10KST1 sets, primary screen (AID 487;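 active = visually confirmed hit in the image check and inhibition above 20%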;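 as to inhibition: signal is fraction of cell area covered by stained E-selectin grains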;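 as to nuclei count: 100% = median nuclei count of all wells on the same plate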); settings: HUVEC TNFalpha-induced E-selectin immunofluorescence imaging, at 2 µM; inhibition: stronger effect = higher value; nuclei count: measured here: cell number, toxicity
[4] = target: Voltage-gated potassium channel subunit beta-2 (Rattus norvegicus) (UniProt P62483); test: inhibitors of rat Kvbeta2 reductase activity – biochemical, NADPH fluorescence, primary screen (AID 622;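 active = fluorescence slope higher than the sample average by over 3 SD, cut at about -0.22 in these data, passing the limit was not always enough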;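 also: slope of raw intensity against log time taken from 70 to 1610 s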); settings: recombinant KvBeta, 4-cyanobenzaldehyde reduction, at 10 µM, stronger effect = higher value
Voltage-gated potassium channel subunit beta-2 (Rattus norvegicus), sequence (P62483 whole entry, looked up): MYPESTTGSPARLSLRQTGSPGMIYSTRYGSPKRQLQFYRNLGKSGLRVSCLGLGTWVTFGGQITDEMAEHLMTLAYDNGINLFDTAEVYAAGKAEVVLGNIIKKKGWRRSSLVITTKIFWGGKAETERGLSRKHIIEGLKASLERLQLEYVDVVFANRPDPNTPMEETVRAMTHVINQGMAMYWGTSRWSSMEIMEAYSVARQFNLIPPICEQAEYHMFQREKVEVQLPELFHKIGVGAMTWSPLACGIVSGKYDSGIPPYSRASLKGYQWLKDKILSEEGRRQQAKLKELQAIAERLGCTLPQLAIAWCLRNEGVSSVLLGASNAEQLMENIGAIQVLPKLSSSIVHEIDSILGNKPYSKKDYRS

[5] = target: Voltage-gated potassium channel subunit beta-2 (Rattus norvegicus) (UniProt P62483); test: enhancers of rat Kvbeta2 NADPH turnover – biochemical, NADPH fluorescence, primary screen (AID 623;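 active = NADPH fluorescence slope more negative than the mean of all samples by about 3 SD, 99.7% confidence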;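 also: fluorescence intensity change per second fitted from 20 to 320 s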); settings: Recombinant KvBeta, NADPH fluorescence decrease slope, 10 min; at 10 µM; stronger effect = lower value
[6] = target: Alpha-2C adrenergic receptor (Homo sapiens) (UniProt P18825); test: compounds altering alpha2C-coupled GIRK flux – cell-based, HEK293 alpha2C/GIRK1/2, thallium flux, primary screen (AID 624;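 active = fluorescence slope after compound addition differing from the mean of all screened samples at 99.7% confidence, in either direction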;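 also: slope of fluorescence ratio to pre-addition baseline per second over 15 to 24 s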); settings: thallium flux BTC fluorescence, at 10 µM, actives lie on both sides
Alpha-2C adrenergic receptor (Homo sapiens), sequence (P18825 whole entry, looked up): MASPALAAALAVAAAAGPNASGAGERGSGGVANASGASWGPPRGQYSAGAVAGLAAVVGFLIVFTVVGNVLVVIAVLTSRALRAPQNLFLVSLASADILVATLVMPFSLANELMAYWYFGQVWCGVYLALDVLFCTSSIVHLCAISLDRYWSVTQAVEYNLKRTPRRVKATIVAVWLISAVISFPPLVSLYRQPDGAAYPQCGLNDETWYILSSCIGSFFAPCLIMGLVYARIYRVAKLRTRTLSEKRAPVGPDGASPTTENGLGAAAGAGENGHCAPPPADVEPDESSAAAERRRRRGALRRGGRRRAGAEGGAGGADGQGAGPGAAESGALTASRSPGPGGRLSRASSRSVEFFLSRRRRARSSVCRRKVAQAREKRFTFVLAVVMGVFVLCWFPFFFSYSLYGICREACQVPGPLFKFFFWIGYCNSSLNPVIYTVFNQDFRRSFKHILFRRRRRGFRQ

[7] = blockers of RIG-like receptor reporter activation – cell-based, Sendai virus stimulus, luciferase, 10K MLSCN set, TLR/RLR signaling modifier project, primary screen (AID 602276;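 active = inhibition at or above 50% at 10 µM; inactive = inhibition below 50%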;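 also: firefly luciferase from ISG56 promoter only with Renilla not read in this screen; 0% = Sendai virus plus DMSO and 100% = medium plus DMSO without virus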); settings: HEK293 RL24 IRF3 luciferase reporter, at 10 µM, stronger effect = higher value
[8] = TLR3 IRF3 reporter activation blockers – cell-based, poly I:C stimulus, luciferase, 10K MLSCN set, primary screen (AID 602277;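 active = inhibition of the reporter signal at or above 50%; inactive = inhibition below 50%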); settings: HEK293-TLR3 RL24 IRF3 luciferase reporter, at 10 µM, stronger effect = higher value

| Structure (SMILES) | cell count [1] | inhibition [1] | inhibition of aggregation [2] | nuclei count [2] [%] | inhibition [3] | nuclei count [3] [%] | fluorescence slope [4] | NADPH fluorescence slope [5] | slope [6] | inhibition [7] | inhibition [8] |
| --- | --- | --- | --- | --- | --- | --- | --- | --- | --- | --- | --- |
| CC(C)(C)P(=O)(c1ccncc1)N1CCCC1 (stereo not drawn) | 520 | -2.4% (inactive) | -2.3% (inactive) | 113 | -21% (inactive) | 115 | -0.275 (inactive) | -4.3e-05 (inactive) | 0.00562 (inactive) | 14.9% (inactive) | 22.7% (inactive) |
| CCOc1c(P(=S)(N(C)C)N(C)C)c(C)nn1-c1ccccc1 | 305 | -5.2% (inactive) | 4.6% (inactive) | 108 | -3.3% (inactive) | 112 | -0.345 (inactive) | 8e-06 (inactive) | 0.0033 (inactive) | 13.8% (inactive) | 16.7% (inactive) |
| CCOc1ccc(C2SCC(=O)Nc3c2c(=O)[nH]n3C2CCCCCC2)cc1 (stereo not drawn) | 286 | 23.8% (inactive) | 7.5% (inactive) | 88.4 | -14.2% (inactive) | 102 | -0.408 (inactive) | -2.7e-05 (inactive) | 0.00778 (inactive) | -12.2% (inactive) | 98.8% (active) |
| CCOc1cc2[nH]c(=S)n(CCCC(=O)N3CCC4(CC3)OCCO4)c(=O)c2cc1OCC | 429 | 9.4% (inactive) | -0.4% (inactive) | 95.6 | -41.4% (inactive) | 107 | -0.464 (inactive) | 7.5e-06 (inactive) | 0.00495 (inactive) | -5.57% (inactive) | 17.4% (inactive) |
| O=C(NCc1ccccn1)c1ccccc1Cl | 627 | -0.6% (inactive) | 2.9% (inactive) | 111 | -26.1% (inactive) | 92.5 | -0.532 (inactive) | -5.9e-05 (inactive) | 0.00536 (inactive) | 10.8% (inactive) | 10.8% (inactive) |
| Cc1ccc(C)c(NC2=NCCCS2)c1 | 304 | 9.3% (inactive) | 15.3% (inactive) | 92.5 | -82.5% (inactive) | 91 | -0.566 (inactive) | 9.6e-06 (inactive) | 0.00513 (inactive) | 17.2% (inactive) | 22% (inactive) |
| CCC(C(=O)N1CCC2(CC1)OCCO2)c1ccccc1 (stereo not drawn) | 391 | 8.2% (inactive) | 18.1% (inactive) | 111 | -81.6% (inactive) | 99.5 | -0.381 (inactive) | -2.6e-05 (inactive) | 0.00492 (inactive) | 14.2% (inactive) | 7.25% (inactive) |
| CCC(=NCCCN1CCOCC1)c1c(O)n(Cc2ccccc2)c(=O)[nH]c1=O | 481 | 0.8% (inactive) | 8.2% (inactive) | 101 | -36.6% (inactive) | 167 | -0.629 (inactive) | -2.2e-05 (inactive) | 0.00745 (inactive) | -4.98% (inactive) | 1.2% (inactive) |
| COc1ccc(OC)c(N2C(=O)NC(=O)C(CCc3ccncc3)(CCc3ccncc3)C2=O)c1 | 397 | 1% (inactive) | -24.7% (inactive) | 107 | -73% (inactive) | 115 | -0.329 (inactive) | -2.9e-06 (inactive) | 0.00479 (inactive) | 10.1% (inactive) | 12% (inactive) |
| CC#CP(=O)(OCC)C(O)(c1ccccc1)C(F)(F)F (stereo not drawn) | 621 | 12.5% (inactive) | 4.9% (inactive) | 90.8 | -29.4% (inactive) | 110 | -0.621 (inactive) | 5.6e-07 (inactive) | 0.0037 (inactive) | 15% (inactive) | 23.4% (inactive) |
| O=c1[nH]c(=O)n(CCc2ccc(F)cc2)c(O)c1C=NCCCn1ccnc1 | 544 | 2.2% (inactive) | -7.2% (inactive) | 110 | 2.2% (inactive) | 102 | -0.589 (inactive) | -3.2e-05 (inactive) | 0.00323 (inactive) | 13.3% (inactive) | 24% (inactive) |
| COc1ccc(N2CCN(CCCN)CC2)cc1 | 356 | 2.8% (inactive) | -5.7% (inactive) | 106 | -21% (inactive) | 113 | -0.603 (inactive) | -1.3e-05 (inactive) | 0.00595 (inactive) | 11.2% (inactive) | 15.4% (inactive) |
| C=CCn1c(O)c(C(C)=NCCCO)c(=O)[nH]c1=O | 631 | 5.7% (inactive) | -3.2% (inactive) | 108 | -110% (inactive) | 156 | -0.467 (inactive) | -4.7e-05 (inactive) | 0.00383 (inactive) | -1.46% (inactive) | 16.8% (inactive) |
| O=c1[nH]c(=O)n(Cc2ccc(F)cc2)c(O)c1C=NCCCN1CCOCC1 | 728 | -22.4% (inactive) | 4.6% (inactive) | 105 | 35.3% (inactive) | 101 | -0.441 (inactive) | 1.3e-06 (inactive) | 0.00502 (inactive) | -0.0843% (inactive) | 3.86% (inactive) |
| CC(=O)Nc1ccc(OC(=O)c2ccccc2N)cc1 | 292 | -3.4% (inactive) | -8.5% (inactive) | 76.3 | -96.3% (inactive) | 111 | -0.447 (inactive) | -1.3e-05 (inactive) | 0.00336 (inactive) | 3.45% (inactive) | 27.2% (inactive) |
| CCn1c(C)c(C(=O)O)c2cc(OC)ccc21 | 617 | 3.5% (inactive) | 1.8% (inactive) | 96.3 | 11.4% (inactive) | 107 | -0.495 (inactive) | -2.5e-05 (inactive) | 0.00472 (inactive) | 14.5% (inactive) | 22.2% (inactive) |
| O=C(c1cccs1)C1CN2CCC1CC2 (stereo not drawn) | 582 | -15.9% (inactive) | 1.5% (inactive) | 75.5 | 7.9% (inactive) | 110 | -0.485 (inactive) | 3e-05 (inactive) | 0.00316 (inactive) | -7.76% (inactive) | 20.7% (inactive) |
| CC1=C(C(=O)N2CCC3(CC2)OCCO3)C2(CCC(C)CC2)OC1=O (stereo not drawn) | 651 | -25.5% (inactive) | 3.3% (inactive) | 104 | -0.9% (inactive) | 103 | -0.377 (inactive) | -4.4e-05 (inactive) | 0.00593 (inactive) | 7.64% (inactive) | 31.1% (inactive) |
| Cc1ccc(C)c(NC(=O)CSc2nnc([C@@H](N)Cc3c[nH]c4ccccc34)o2)c1 | 282 | 9.5% (inactive) | -6.6% (inactive) | 103 | -8.3% (inactive) | 92.8 | -0.428 (inactive) | -1.2e-05 (inactive) | 0.00513 (inactive) | 9.6% (inactive) | 24.2% (inactive) |
| O=C(c1ccncc1)C12CN3CN(CN(C3)C1)C2 | 459 | 4.5% (inactive) | 15.7% (inactive) | 104 | -155% (inactive) | 98.1 | -0.409 (inactive) | -3.9e-05 (inactive) | 0.00372 (inactive) | 10% (inactive) | 30.7% (inactive) |
| Cc1ccc(C(=O)C2CN3CCC2CC3)cc1 (stereo not drawn) | 882 | -7.3% (inactive) | -13.1% (inactive) | 103 | -84.2% (inactive) | 111 | -0.441 (inactive) | -2.3e-05 (inactive) | 0.00351 (inactive) | 11.9% (inactive) | 43.4% (inactive) |
| CCCC(C)C1C(C#N)=C(N)Oc2c1c(=O)oc1ccccc21 (stereo not drawn) | 547 | -13.2% (inactive) | 9.9% (inactive) | 86.4 | -29.8% (inactive) | 108 | -0.422 (inactive) | 2.9e-06 (inactive) | 0.00396 (inactive) | 7.33% (inactive) | 22.2% (inactive) |
| O=C(O)C1(c2ccc(Cl)cc2)CCC1 | 433 | 7.5% (inactive) | 1.5% (inactive) | 104 | -422% (inactive) | 158 | -0.461 (inactive) | 2.3e-05 (inactive) | 0.00643 (inactive) | 12.9% (inactive) | 21.3% (inactive) |
| Cc1nn(-c2ccccc2)c2c1CC1(C(=O)N(C)C(=O)N(C)C1=O)C1CCCCN21 (stereo not drawn) | 438 | -14.2% (inactive) | 26.9% (inactive) | 65.3 | -8.8% (inactive) | 101 | -0.509 (inactive) | -2.5e-05 (inactive) | 0.00545 (inactive) | -9.7% (inactive) | 28.2% (inactive) |
| CN(C)CCc1nc2ccccc2c(=O)n1-c1ccccc1 | 241 | -2.3% (inactive) | 16.8% (inactive) | 96.8 | -21% (inactive) | 124 | -0.495 (inactive) | -5e-05 (inactive) | 0.00675 (inactive) | -20.1% (inactive) | -35% (inactive) |
| CC(C)C(=O)c1cn(Cc2ccccc2C#N)c2ccccc12 | 504 | 3.5% (inactive) | 11.4% (inactive) | 72.7 | -24.8% (inactive) | 99.8 | -0.376 (inactive) | 3.6e-05 (inactive) | 0.00712 (inactive) | 17.4% (inactive) | 20.1% (inactive) |
| CCOc1ccc(-n2c(O)c(C=NCCN(CC)CC)c(=O)[nH]c2=O)cc1 | 411 | -1.5% (inactive) | -1.7% (inactive) | 89.3 | -87.3% (inactive) | 125 | -0.553 (inactive) | 1.2e-05 (inactive) | 0.00486 (inactive) | 0.257% (inactive) | 1.28% (inactive) |
| CC(=NCc1ccc2c(c1)OCO2)c1c(O)n(C)c(=O)n(C)c1=O | 629 | -10.8% (inactive) | 0.7% (inactive) | 94.1 | 5.3% (inactive) | 97.5 | -0.409 (inactive) | 1.3e-05 (inactive) | 0.00333 (inactive) | 20.7% (inactive) | 25.9% (inactive) |
